Measured values reported in ChEMBL document CHEMBL3988442, “University of Dundee, Small-Polar-MMV Screening Library” (2021).
Screen size: about 85,000 compounds; about 440 (0.52%) showed an effect of 50% or more. This is one part of a sample in which strong results are shown more often than they occur.

Experiment: In vitro enzyme assay to detect hydrolysis of chlorophenol red-beta-D-[…] directly proportional to the number of Toxoplasma stably expressing beta-galactosidase
Type: functional, organism-based, Toxoplasma gondii
Set-up: scale not given: in the data most compounds retested in dose-response had high values

| SMILES | Percent Effect (50 µM) [%] | Percent Effect (10 µM) [%] |
| --- | --- | --- |
| CNC(=O)CN1CCCC(CO)(CCCOC)C1 (stereo not drawn) | 5.203 |  |
| CC(=O)c1ccc(C(=O)NCCCOC(C)c2ccccc2)s1 (stereo not drawn) |  | -2.061 |
| CN(Cc1noc(C2CC2)n1)C1CCN(Cc2cccc(F)c2F)C1 (stereo not drawn) |  | 67.09 |
| CCc1nccn1CCCNC(=O)Cc1nonc1C | 3.782 |  |
| CC(C)(O)CCN1CCC(NC(=O)C2CCC2)CC1 | 0.697 |  |
| Cc1cc(Br)cc(C(=O)NC2(C(N)=O)CC2)c1 | 10.26 |  |
| Cc1nc(-c2ccc(F)cc2)cc(C2CCNCC2)n1 |  | 1.268 |
| COCCCNC(=O)CN(C)c1ccccc1F | 2.537 |  |
| c1coc(CN2CCn3c(CN4CCOCC4)nnc3C2)c1 |  | 4.961 |
| NC1CSc2ccccc21 (stereo not drawn) | 16.15 |  |
| Cc1cccc(C(=O)Nc2cccc(O)c2)n1 | 0.8696 |  |
| CCNCCCNCc1ccc2c(c1)n(C)c(=O)n2C | 0.7261 |  |
| CCCc1noc(COc2nc(C)no2)n1 | 3.348 |  |
| CCNC(=O)C1CN(C(=O)C(O)c2ccc(Br)cc2)C1 (stereo not drawn) | -1.346 |  |
| NCCOCC1CCCO1 (stereo not drawn) | -7.088 |  |
| CSCc1cccc(C(=O)N2CCN(CC(C)O)CC2)c1 (stereo not drawn) |  | -0.6353 |
| CSCC(CCO)NC(=O)c1cccc(F)c1Cl (stereo not drawn) |  | -17.37 |
| COC(=O)c1cccc(COC(=O)CCNC(C)=O)c1 | -1.212 |  |
| COCCCNc1cc(C)nn2cnnc12 |  | 36.97 |
| CN(C(=O)CC(N)c1ccccc1)c1cccc(F)c1 (stereo not drawn) | 3.1 |  |
| COc1ccc(CNC(=O)CN)cc1 | -16.08 |  |
| OCCOc1ccc(NCc2cccnc2)cn1 |  | 0.5408 |
| C[C@@H]1CNC[C@H]1C(N)=O | -3.858 |  |
| CCCC(=O)NCCCNC(=O)c1ccc(C)nc1 | -3.506 |  |
| CNCc1ccc(N(C)C)nc1 | -20.16 |  |

| SMILES | Percent Effect (50 µM) [%] | Percent Effect (10 µM) [%] |
| --- | --- | --- |
| CC1(CCNC(=O)c2ccon2)OCCO1 | 9.96 |  |
| Cc1cc(C(=O)Nc2ccc(OCC(N)=O)cc2)on1 | 12.73 |  |
| CC(C)(C)OC(=O)N1CCC(n2cc(N)cn2)CC1 | -15.49 |  |
| Cc1nccc(CNc2ncc(C(N)=O)cc2Cl)n1 | -11.46 |  |
| CN(CC1CCOC1)C(=O)c1cc(F)ccc1F (stereo not drawn) | 12.99 |  |
| COc1c(CNC2(c3noc(C)n3)CCC2)c(C)nn1C.Cl |  | 55.08 |
| Cn1cc(-c2cnc(N3CCCC3)nc2)cc1C(=O)O |  | -6.676 |
| Cc1n[nH]c(SCCN)n1 | 7.335 |  |
| NC(=O)CCSc1nnc(N2CCCC2)n1C1CC1 | 10.69 |  |
| COCCCC1CCNCC1 | 4.614 |  |
| Cc1cc(N2CCOC(CN(C)CC(N)=O)C2)ccn1 (stereo not drawn) | 2.869 |  |
| CC(C(=O)N1CCOCC1)N1CCC(CO)CC1 (stereo not drawn) | -3.94 |  |
| COc1ccccc1CC#N | 14.35 |  |
| Cn1cncc1C(N)CO (stereo not drawn) | -9.765 |  |
| CNC(=O)C1CNC1 | 0.513 |  |
| COc1ncccc1CNc1snc(Cl)c1C#N |  | 29.55 |
| Cc1ccc(C(=O)NCCCNCCCN(C)C)cn1 | 99.75 |  |
| Cc1cccc(N2Cc3nc(N4CCC(C)CC4)ncc3C2=O)c1 |  | 14.75 |
| CNc1nc(C(=O)N[C@@H]2CC[C@@H](N)C2)cs1 | 18.65 |  |
| CC(C)CC1NCCCNC1=O (stereo not drawn) | 0.1576 |  |
| N#Cc1ccc(NCc2cccc(OCC3CCCO3)c2)nc1 (stereo not drawn) |  | -17.65 |
| COc1cccc(CNCC2CCOC2)c1 (stereo not drawn) | 52.55 |  |
| Cc1ccc(-c2cc(CNc3ncnc4c3CCNCC4)no2)cc1 |  | 59.71 |
| COCc1nn(Cc2ccc(Cl)s2)c(=O)o1 |  | 11.6 |
| CCCN1CCC(CNc2ncccc2F)C1 (stereo not drawn) | -12.03 |  |

| SMILES | Percent Effect (50 µM) [%] | Percent Effect (10 µM) [%] |
| --- | --- | --- |
| Cc1cc(C)n(C2CN(CC(=O)N(C)Cc3ccc(C)o3)C2)n1 |  | 1.659 |
| O=C1CN(CC(=O)N2CCc3sccc3C2)CCN1 | 8.555 |  |
| CCN(CC)Cc1nnnn1-c1ccccc1 | 68.75 |  |
| CC(Cc1ccco1)NS(=O)(=O)N1CCCCCC1 (stereo not drawn) |  | -1.07 |
| NCC(=O)N1CCCC(CCc2ccc(F)cc2)C1 (stereo not drawn) | 31.97 |  |
| CCN1CCN(S(=O)(=O)c2c(F)cccc2F)CC1 | -8.353 |  |
| O=C(NCCCN1CCCCC1)c1ccc(-n2ccc3ccccc32)s1 |  | 79.49 |
| O=C(CCC1CCCCC1)N1CC[S+]([O-])CC1 | -3.074 |  |
| COCC(=O)N1CCCCCC1C1CCNCC1 (stereo not drawn) | -2.687 |  |
| CC(Cn1cccn1)NC(=O)c1cncc(Br)c1 (stereo not drawn) | 6.883 |  |
| NCCNc1nc2ccccc2s1 | 19.92 |  |
| O=C(NCCn1cnc(C2CCCC2)cc1=O)c1ccc(=O)[nH]n1 |  | -2.574 |
| O=C(NCc1cccnc1)c1ccc(C(F)(F)F)nc1 | 2.561 |  |
| CCCn1nc2c(cc1=O)CN(c1ncnc3ccsc13)CC2 |  | -2.045 |
| CO[C@H]1[C@@H]2CC[C@H]1CN(c1nc(C)nc3ccsc13)C2 |  | 70.73 |
| CCc1nc(C(=O)N2CCOCC2CC(=O)c2ccccc2)c[nH]1 (stereo not drawn) |  | 0.2818 |
| CSc1cccc(F)c1CN | 2.771 |  |
| CCn1nc(C)c2nc(C(C)C)nc(NCCCO)c21 |  | 1.913 |
| CC(=O)NCC(=O)N1CCN(c2ccncc2Cl)CC1 | -5.39 |  |
| CCc1cc(=O)[nH]c(-n2nc(C3CC3)cc2NC(=O)C2CC2)n1 |  | 96.09 |
| NCc1nc(-c2ccccn2)cs1 | -2.115 |  |
| COc1ccc(-c2cc(NCCO)nc(N)n2)cc1C | 29.21 |  |
| COCCN(CCC#N)S(=O)(=O)c1ncn(C)c1Cl | 2.241 |  |
| O=C(CN1CCNCC1)NCCSc1ccc(Cl)cc1 | 4.461 |  |
| CN1CC(NC(=O)CCC(=O)c2cccs2)CCC1=O (stereo not drawn) | -1.402 |  |

| SMILES | Percent Effect (50 µM) [%] | Percent Effect (10 µM) [%] |
| --- | --- | --- |
| CC1(c2ccccc2)CCCN(Cc2cncn2C2CC2)C1 (stereo not drawn) |  | 20.67 |
| COc1ccc2ccccc2c1CNCC1CCS(=O)(=O)C1.Cl (stereo not drawn) |  | -11.16 |
| COc1ccc(OC)c(N2C(=O)CCC2=O)c1 | -4.608 |  |
| CCn1ncnc1CN1CCCC2(C1)CN(C)C(=O)O2 (stereo not drawn) | -8.186 |  |
| Cn1cc(CN)c(C(F)(F)F)n1 | 98.21 |  |
| CC(C)c1nsc(NCC2=COCCO2)n1 | -1.035 |  |
| CN(C)c1cc(C2CCCN(C(=O)Cn3cc(Cl)cn3)C2)ccn1 (stereo not drawn) |  | 0.9748 |
| COc1ccc(CN)c(F)c1 | 0.131 |  |
| COc1cc2cc(C(=O)NC(C)C(=O)O)n(C)c2c(OC)c1OC (stereo not drawn) |  | 17.43 |
| Cc1cc(S(=O)(=O)N[C@@H]2CCOC[C@H]2O)n(C)n1 | 15.92 |  |
| COc1ccc(CC#N)cc1S(C)(=O)=O | 54.15 |  |
| COCCCNC(=O)Nc1cnn(C)c1 | 3.712 |  |
| CC(C)c1ccc(C(CN)N2CCc3sccc3C2)cc1 (stereo not drawn) |  | 87.38 |
| O=C(c1cnsn1)N1CC=C(c2ccccc2)CC1 | 3.694 |  |
| CCCN1CCC(Cc2noc(C3CCNC3)n2)CC1 (stereo not drawn) | 2.055 |  |
| COCc1nn(Cc2ccccc2Cl)c(=O)o1 | 10.13 |  |
| c1nc(CCNc2nc(C3CC3)nc3c2CCNCC3)c[nH]1 |  | 13.19 |
| N[C@@H]1CC[C@H](C(=O)NCc2csc(N3CCCC3)n2)C1 | 62.86 |  |
| CCc1noc(CC)c1CNC(=O)Nc1ncnn1C | 67.97 |  |
| N#Cc1c(Cl)nsc1NCc1cccnc1OCC(F)(F)F |  | 25.91 |
| O=C(NCCc1cccs1)c1cc[nH]n1 | 7.034 |  |
| Cc1csc(CNCc2c(C)nn(C)c2N2CCOCC2)n1 |  | -26.69 |
| CCc1noc(CC)c1CNC(=O)Nc1cccc(C(=O)N(C)C)c1 |  | -1.441 |
| CCNC(=O)C(C)N (stereo not drawn) | -4.292 |  |
| Cc1cccc(CN(CCO)Cc2nccn2C)n1 | 18.88 |  |

| SMILES | Percent Effect (50 µM) [%] | Percent Effect (10 µM) [%] |
| --- | --- | --- |
| Cc1ccccc1-c1nnn(CC(O)CC(F)(F)F)n1 (stereo not drawn) | -8.034 |  |
| CC(C)CC(=O)N1CC[C@H]2N(C)CC[C@@]2(C(=O)Nc2cccnc2)CC1.O=C(O)C(F)(F)F.O=C(O)C(F)(F)F |  | 6.738 |
| CC(=O)Nc1cc(C2CC2)nn1-c1nc(C)c(C)c(=O)[nH]1 |  | -13.24 |
| Cc1cc(C(=O)NCc2ccc(CO)cc2)cc(C)n1 | 4.895 |  |
| N[C@@H]1CC[C@@H]1NC(=O)c1scc2c1OCCO2 | -7.783 |  |
| CCc1ncc(C(=O)c2ccc(OC)cc2)n1C |  | -0.6627 |
| O=C(Cn1cc(Cl)cn1)N1CCCC(c2ccn[nH]2)C1 (stereo not drawn) |  | -16.77 |
| CCC(C)NCCOC (stereo not drawn) | -11.32 |  |
| Cc1ccc(NC(=O)CN(C)C2CC[S+]([O-])CC2)cc1 (stereo not drawn) | -6.954 |  |
| Cc1c(S(=O)(=O)Nc2cccc(F)c2)cnn1C | -8.725 |  |
| CC(=O)c1ccc(OCC(O)Cn2ccnc2)cc1 (stereo not drawn) | 57.01 |  |
| CCn1cc(CN(C)S(=O)(=O)c2ccccc2)cn1 |  | 61.21 |
| O=C(c1ccc(-c2ccc(O)nc2)s1)N1CCCCCC1 |  | 59.06 |
| CCN1CCc2nc(NC(=O)c3ccncc3)sc2C1 | 61.16 |  |
| CCC(C#N)NC(=O)c1cnc(OC(C)C)c(Cl)c1 (stereo not drawn) | 77.34 |  |
| CC(C)(C)c1nccc(C2(c3ccccc3Cl)CCNCC2)n1 |  | 94.8 |
| COCCOCCCNC(=O)c1cn2cc(C)nc2s1 | 5.507 |  |
| CCc1cc(NCc2cccnc2)n2nccc2n1 | 3.949 |  |
| Cc1ccc(CN2CCC(N)C2=O)cc1 (stereo not drawn) | 0.3266 |  |
| CCN1CN=C(NS(=O)(=O)c2ccc(C)cc2)NC1 | -65 |  |
| Cc1nc(CC(=O)N[C@H]2CC[C@H]2N)cs1 | 7.419 |  |
| COc1cccc(CNCC2CN(C)CCO2)c1 (stereo not drawn) |  | -20.59 |
| Cc1ccc(CN2CCCn3c(nc(Cn4ccnc4)cc3=O)C2)o1 |  | 95.97 |
